# The full list was thinned out, with hits kept by preference.
# Pf Dd2 growth = Plasmodium falciparum Dd2 growth inhibition | P. falciparum Dd2 growth, SYBR Green, 72 h | Potency, µM (doses to about 28.9 µM), for inactives: top-dose activity, negative = inhibition, most hits filed as inhibitors | 120,000 tested, 4.3% active; active = well fitted inhibition curve with a large enough effect;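 note: plate controls were DMSO vehicle for no effect and reference drug for full effect; nearly all actives have a fitted effect of over 65% in size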
#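 Readout: SYBR Green fluorescence, 485 nm excitation, 535 nm emission, after ~16 h lysis at 37C. Before that, Dd2-infected red cells (2.5% hematocrit) grew 72 h with compound, 29 uM top final concentration.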
# Starred values were filed as active, the others as inactive; i = inactive; ! = not confirmed by another sample; [ ] = dose if it differs, or a comment. Potency is the fitted concentration of half-maximal effect.
SMILES,Pf Dd2 growth
Cn1ccc2c(C(=O)NCc3cccnc3)nc(-c3cncnc3)cc21,25.2%[44.1 µM]
CCC(CC)c1cc([C@H]2CN3CC[C@H]2C[C@@H]3CNC(=O)c2cccs2)nc(-c2ccncc2)n1,0.251µM*
O=C(Cc1cccc(F)c1)N1CCC2(CC1)NC(=O)N(c1ccccc1Cl)N2,-26.8%
COc1cc(Cl)cc(CN2CCC3(CCOCC3)CC2)c1OC,-22.2%
CCn1nccc1C(=O)N1C[C@@H](Oc2ccccc2)C[C@H]1C(=O)NCCOC,26.8%
C#C[C@H]1CN2CC[C@H]1C[C@@H]2CNCc1cccc(C#N)c1,14.1µM*
O=C(NC1CC1)c1ccc2nnc(-c3cccc(OC(F)(F)F)c3)n2c1,-6.4%
COc1ccc(N2CC3CCC(C2)N3Cc2cccc(-c3cccnc3)c2)cc1,11.2µM*
CN1CCc2nc3sc(C(=O)Nc4ccccc4C(F)(F)F)c(N)c3cc2C1,8.91µM*
CC(=O)Nc1ccc(S(=O)(=O)NC[C@H]2C[C@@H]3CCN2C[C@@H]3c2cc(-c3ccco3)nc(C)n2)cc1,i
Cn1cnc2ccc(-c3cccc(C(F)(F)F)c3)nc2c1=O,4.47µM*
CCN(CC)c1ncccc1CNC(=O)c1coc2c1C(=O)CCC2,-22.1%
COc1ccc(-c2noc(CN3CCN(c4cccc(Cl)c4)CC3)n2)cc1,17.0%
COC[C@H]1CCCN1C(=O)CC[C@H]1CNC(=O)[C@@H]2[C@@H](CCN2C)N1C,26.2%[44.1 µM]
O=C(NC1CC(=O)N(c2cccc(F)c2)C1)c1ccc(S(=O)(=O)N2CCOCC2)cc1 (stereo not drawn),39.7%
O=C(NC1CC(=O)N(c2ccc(Cl)cc2)C1)c1ccc(S(=O)(=O)N2CCOCC2)cc1 (stereo not drawn),i
CCC(CC)N1CCCC(c2nc(-c3cccnc3)no2)CCNC(=O)CC1 (stereo not drawn),17.6%
O=C(O)c1cn2ccnc(-c3ccc(F)cc3)c2n1,-13.0%
Cc1ccc(Cl)cc1NC(=O)c1cnn2c(C(F)F)cc(-c3ccccc3)nc12,13.8%
CSc1ccc(-c2ccc3c(c2)C(=O)N2CCN(C(=O)C4CCCCC4)C[C@@H]2C(=O)N3)cc1,8.91µM*
Cc1ccc(-c2nc3c(c(SCC(=O)Nc4ccccc4Cl)n2)Cc2c(CO)cnc(C)c2O3)cc1,19.3%
Cn1c(=O)c2c(-c3cccc(Br)c3)n(C(C)(C)CO)cc2n(C)c1=O,-4.5%
CCOCc1cc(CN2CCN(c3cccc(Cl)c3)CC2)c(O)c2ncccc12,2.82µM*
Cc1ccc(S(=O)(=O)N2CCC(C(=O)Nc3ccc(Oc4ccccc4)cc3)CC2)cc1,-0.6%
Cc1ccc(-c2cccc(CN3CCCC(c4nc5ccc(C)cc5c(=O)[nH]4)C3)c2)c(C)c1 (stereo not drawn),7.94µM*!
SMILES,Pf Dd2 growth
COc1ccc(C2=NOC3(CCN(C(=O)c4ccc(C)cc4)C3)C2)cc1 (stereo not drawn),i
CCN1C(=O)N(c2ccc(C(C)=O)cc2)S(=O)(=O)c2ccccc21,30.7%
C[C@H]1CCCN1C(=O)c1nnc(COc2ccc(C#N)cc2)n1-c1cccnc1,-18.6%[44.1 µM]
COC[C@H]1CCCN1C(=O)C[C@@H]1O[C@H](CNC(=O)c2ccc(C)cc2)[C@@H](O)[C@H]1O,-24.8%[44.1 µM]
CN1CCC(C(=O)N2Cc3ccccc3CC3(CCCN(CC4CCNC4)C3)C2)CC1 (stereo not drawn),8.2%
CCC(CC)c1cc([C@H]2CN3CC[C@H]2C[C@@H]3CNC2CCN(C(C)=O)CC2)nc(-c2ccncc2)n1,4.47µM*
Cc1nc(NCc2csc(-c3cnccn3)n2)cc(C2CC(O)C2)n1 (stereo not drawn),-26.5%
CCOC(=O)c1c(C)[nH]c(CCC(=O)NCc2ccc(F)cc2)c1C,-14.1%
CN(Cc1ccc(C2CCCCO2)s1)CC1CCN(CCc2ccc(F)cc2)CC1 (stereo not drawn),-21.0%
C#CCN(C)C[C@H]1CN2CC[C@H]1C[C@@H]2CNS(=O)(=O)c1ccccc1,i
Cc1cnc(C2CCNC2)n1Cc1ccc(F)cc1 (stereo not drawn),13.8%
O=C(Nc1ccc2[nH]ccc2c1)c1cnc2c(c1)N([S+](=O)([O-])c1cccnc1)CCC2,i
CCOc1ccccc1C(=O)N1CCc2[nH]nc(C(=O)NCCCc3ccccc3)c2C1,-15.7%
COc1ccc(C(=O)N[C@@H]2CCC[C@@H]2C(=O)NCCC(C)C)cn1,-12.4%
CCN(CC)Cc1cnc2c(C(=O)NC3CCNCC3)cnn2c1,8.0%
COC(=O)CNC(=O)C1c2ccccc2C(=O)N(C2CCCC2)C12CCCCC2 (stereo not drawn),-14.8%
O=C(Nc1cccc(C(F)(F)F)c1)OC[C@H]1C[C@@H]2CCN1C[C@@H]2c1cc(C2CCCC2)nc(-c2ccncc2)n1,2.51µM*
Cc1cc(F)ccc1-c1[nH]nc2ncc(-c3c(C)noc3C)nc12,-9.1%[44.1 µM]
COCC(=O)N1CCN(C(=O)CSCC(=O)O)C[C@H]1C(=O)N[C@H]1CCCNC1=O,-16.7%[44.1 µM]
Cc1ccc2c(c1)N1C(=O)OC[C@@H]1CCN(CC1CC1)C2,i
CC(=O)N1CCCc2ccc(NS(=O)(=O)c3ccc(C)c(C)c3)cc21,16.7%
CCN(CC)C[C@H]1CN2CC[C@H]1C[C@@H]2CNS(=O)(=O)c1ccc(Cl)cc1,-15.4%[44.1 µM]
COc1cccc(N2C(=O)NC(=NC3CCCCC3)C23CCN(Cc2ccccc2)C3)c1 (stereo not drawn),40.1%
CCOc1ccc(-n2c(-c3ccc(OC)cc3)cc3c2CC(C)(C)CC3=O)cc1,10.4%
COc1cc(NC(=O)Cn2c(-c3cnccn3)nc(C)c(C)c2=O)cc(OC)c1,-10.9%

# Screening results as filed in PubChem.
